# High-throughput results from PubChem.
# G9a block: G9a (human) methyltransferase inhibition; AID 504332; Q96KQ7; actives 8.8% (n = 350,000); G9a H3K9 monomethylation, AlphaScreen, 2 h; Potency, µM (titrated, usually from 102 µM), for the others: at the highest dose activity, negative = inhibition, hits mostly inhibitors; further: on the % scale 0 is the no-effect control and ±100 the full control effect; nearly all actives have a fitted effect of over 75% in size
# Target sequence (Q96KQ7 913-1193 limits assumed): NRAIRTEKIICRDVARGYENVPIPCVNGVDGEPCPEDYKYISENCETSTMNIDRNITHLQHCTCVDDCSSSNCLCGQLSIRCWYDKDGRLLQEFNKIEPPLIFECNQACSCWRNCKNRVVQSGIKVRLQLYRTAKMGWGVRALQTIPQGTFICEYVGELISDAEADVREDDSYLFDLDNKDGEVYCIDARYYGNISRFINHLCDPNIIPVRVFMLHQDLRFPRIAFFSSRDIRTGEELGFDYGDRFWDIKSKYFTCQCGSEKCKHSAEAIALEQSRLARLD
#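 Chemiluminescent proximity detection of H3K9 monomethylation, read after 10 min bead incubation in the dark. Reaction: 20 nM G9a, 500 nM biotin-H3K9 peptide, 20 uM SAM cofactor, 2 h, room temperature, following 15 min enzyme-compound preincubation.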
# HP1b binding inh: blocks HP1-beta chromodomain binding to methylated histone tails; P83916; AlphaScreen HP1-beta / biotin-H3K9me3 peptide binding; Potency, µM (series often up to 114 µM), for the others: at the top dose activity change, negative = inhibition, actives largely listed as inhibitors; actives 0.56% (n = 390,000); further: nearly all actives have a fitted effect of over 70% in size
# Target sequence (P83916 whole entry, looked up): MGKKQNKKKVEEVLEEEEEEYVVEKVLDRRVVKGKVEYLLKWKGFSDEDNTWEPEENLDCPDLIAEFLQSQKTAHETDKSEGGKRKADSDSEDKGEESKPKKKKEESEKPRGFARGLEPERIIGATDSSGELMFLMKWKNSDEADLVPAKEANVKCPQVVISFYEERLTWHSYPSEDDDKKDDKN
#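 HP1-beta protein (50 nM final) preincubated 30 min at room temperature with biotinylated H3(1-18)K9me3 peptide (50 nM) in PBS pH 7.4, 0.01% Tween-20, then compound added for 30 min. AlphaScreen streptavidin donor/nickel chelate acceptor beads (10 ug/mL final), 30 min dark, luminescence read.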
# JMJD2A Tudor: JMJD2A Tudor domain (human) inhibition; O75164; AlphaScreen JMJD2A-Tudor / H3K4me3 peptide binding; Potency, µM (highest dose often 114 µM), for inactives: at the top dose activity change, negative = inhibition, hits mostly inhibitors; actives 4.4% (n = 390,000); AID 504339; further: on the % scale 0 is the no-effect control and ±100 the full control effect; nearly all actives have a fitted effect of over 50% in size
# BAZ2B block: BAZ2B (human) inhibition; Q9UIF8; AlphaScreen BAZ2B-H3K14Ac peptide displacement; Potency, µM (titrated, usually from 114 µM), for the others: top-dose activity change, negative = inhibition, usual class: inhibitors; actives 4.4% (n = 360,000); further: on the % scale 0 is the no-effect control and ±100 the full control effect; nearly all actives have a fitted effect of over 60% in size
#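 AlphaScreen luminescence quantifies BAZ2B engagement of H3K14Ac peptide; the protein and biotinylated peptide are both at 50 nM final, buffer PBS pH 7.4 with 0.01% Tween-20, all steps at room temperature.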
# Sfp PPTase inh: Sfp phosphopantetheinyl transferase inhibition | Q9F4F7 | Biochemical Sfp PPTase activity, qHTS | Potency, µM, inactives show largest response in the series, negative = inhibition, actives largely listed as inhibitors | actives 3.5% (n = 310,000);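 further: the enzyme is Sfp with the accession as filed and its product quenches rhodamine fluorescence; 0% = enzyme reaction without inhibitor and -100% = no enzyme wells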
#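 Fluorescence-quenching assay: 15 nM Sfp-PPTase preincubated 15 min at room temperature with compound, then 5 uM rhodamine-CoA and 12.5 uM BHQ-2-labelled YbbR peptide added. Fluorescence (ex 525/em 598 nm) read at start and after 30 min; difference gives rate.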
# * = called active by the depositor; ? = inconclusive; . = no result shown; [ ] = remark or other dose. Sampled rows, rich in hits. Any-hit rate of the full collection: about 12%. The call rests on the fitted dose curve; in most records, active means well fitted curve in the direction sought with a large enough effect; inconclusive means small, poorly fitted or top-dose-only effect, or another doubt; inactive means no such curve, though single readings can be large; an effect the other way counts as inactive or inconclusive. Potency means the concentration at half of the fitted maximal effect.
SMILES,G9a block,HP1b binding inh,JMJD2A Tudor,BAZ2B block,Sfp PPTase inh
COC(=O)C(C)Sc1ncnc2c1c(-c1ccccc1)cn2-c1ccc(F)cc1 (configuration not stated),69%[59 µM],70%,-7%,1%,.
CSCC(C)N1CCC(n2nccc2NC(=O)CCCc2ccccc2)CC1 (configuration not stated),-1%,40%,-7%,-17%,11%
CCN(CC)CCCNC(=S)N(Cc1ccco1)Cc1cc2cc3c(cc2[nH]c1=O)OCCO3,26%[59 µM],.,.,-14%,79µM*
O=C(Nc1ccccn1)c1ccc2c(c1)OCO2,50µM*,43%,-5%,-16%,12%
CCCOc1ccc(C(=O)NNC(=S)NC(C)=O)cc1,?,19%,28µM*,25%[57.1 µM],?
CC(C)Cc1ccc(CN2CCCC(NC(=O)c3cccc(-n4cnnc4)c3)C2)cc1 (configuration not stated),2%,10%,-23%,-31%,-1%
Cc1ccc(NC(=O)C2(c3ccccc3)CCOCC2)cc1,7%,-6%,50µM*,-9%,21%
CCC1C/C(=C\c2cc(OC)c(OC)cc2OC)C(=O)/C(=C/c2cc(OC)c(OC)cc2OC)C1 (configuration not stated),25µM*,?,18µM*,10µM*,56µM*
S=C(Nc1ccc2cn[nH]c2c1)Nc1ccc(Cl)cc1Cl,28µM*,-22%,?,?,16µM*
COc1ccc(C(=O)NNC(=S)NC(=O)c2ccc(Cl)cc2)cc1,.,10%,-14%,.,.
Cc1c(CNCCc2ccc(S(N)(=O)=O)cc2)c(C(=O)O)c(C)n1Cc1ccc(Cl)cc1,-3%[59 µM],25%,-15%,-12%,.
O=C(c1cc(COc2ccc(F)cc2Cl)on1)N1CCCCCC1,90%,41%,16%,35%,1%
C/C(=N\NC(N)=O)c1ccc(-n2ccnc2)cc1,20%[12.7 µM],28%,-4%,-9%,18%
Cc1ccc(Cn2c(CN3CCN(C(=O)c4ccco4)CC3)nc3c2c(=O)n(C)c(=O)n3C)cc1,50µM*,27%,-7%,-10%,0%
O=C(c1cc2nc(-c3ccco3)cc(C(F)(F)F)n2n1)N1CCN(c2ccccn2)CC1,?,31%,-3%,5%,-14%
COc1cc(/C=C/c2ccc3cccc([N+](=O)[O-])c3n2)ccc1OCC(=O)O,40µM*,5%,-19%,56µM*,2%
Cc1cc2cc(CN(Cc3ccco3)C(=S)NCC3CCCO3)c(=O)[nH]c2cc1C (configuration not stated),?,-23%,?,?,50µM*
O=C1N/C(=C/c2cccn2-c2ccccc2)C(=O)N1Cc1ccc(F)cc1,13µM*,12%,-30%,-24%,45µM*
O=C(CC1C(=O)NCCN1Cc1ccccn1)NCCc1ccccc1F (configuration not stated),-45%,49%,-25%,?,-7%
COc1ccccc1NC(=O)CCc1nc2ccccc2s1,1%,1%,20µM*,-12%,19%
Cc1cccc(NC(=O)c2sc3nc(-c4ccc(F)cc4)cn3c2C)n1,-26%[59 µM],27%,-15%,-48%,50µM*
O=C(c1ccco1)N1CCN(Cc2ccccc2F)CC1,28µM*,?,28µM*,?,-30%
C=C1CCN(c2ccc(C(=O)NCc3ccccc3)cc2[N+](=O)[O-])CC1,22µM*,-6%,?,?,0%
COC(=O)[C@@]1(Cc2ccccc2)[C@H]2c3cc(C(=O)N4CCCC4)[nH]c3C[C@H]2CN1C(=O)c1ccccc1,.,.,.,.,2%
Cc1ccc(-n2ncc(C(=O)NCCN3CCCC3)c2C2CCN(C(=O)OC(C)(C)C)CC2)cc1C,-33%[59 µM],15%,-22%,-2%[57.1 µM],.
SMILES,G9a block,HP1b binding inh,JMJD2A Tudor,BAZ2B block,Sfp PPTase inh
C=CC(=O)N1C/C(=C/c2ccc(F)cc2)C(=O)/C(=C\c2ccc(F)cc2)C1,.,?,18µM*,.,.
S=C(NNc1ccnc2cc(Cl)ccc12)Nc1ccccc1Cl,11µM*,?,56µM*,?,?
COC(=O)c1ccc(OC(=O)CS(=O)c2ccccc2[N+](=O)[O-])cc1 (configuration not stated),.,32%,-3%,-10%,-11%
Cc1c(C(=O)N/N=C/c2ccc(-c3ccccc3[N+](=O)[O-])o2)sc(N)c1C#N,-14%[59 µM],35%,?,?,?
Cc1cc(N=CC2=C(O)CC(C)(C)CC2=O)no1,-26%[59 µM],31%,79µM*,.,7%
CCN1CCN(CCCN(Cc2ccco2)C(=S)Nc2ccc(C)c(Cl)c2)CC1,35µM*,27%,-24%,-29%,-38%
CN(c1ccc([N+](=O)[O-])cc1/C=N/NC(=O)COc1ccccc1)C1CCCCC1,-11%[59 µM],35%,-7%,-12%,13%
O=C(c1ccccc1)N1N=C(c2ccco2)CC1c1cccs1 (configuration not stated),.,?,35µM*,?,-17%
COc1cc(CN2CCN(C(=O)c3cccc4ccccc34)CC2)cc(OC)c1O,6.3µM*,?,22µM*,50µM*,-29%
Cc1ccc(OCCNC(=O)CNC(=O)Cc2cccc3ccccc23)cc1,.,17%[57 µM],-2%[57.1 µM],.,.
CC1=CC(c2ccccc2)n2nc(NS(=O)(=O)c3ccc(C)cc3)nc2N1 (configuration not stated),18µM*,27%,-12%,?,5%
COc1ccc(-c2cc(C(=O)N3CCN(c4ccccc4)CC3)c3ccccc3n2)cc1,40µM*,6%,-29%,-38%,8%
CNCC(O)c1cccc(O)c1 (configuration not stated),-32%[2.33 µM],.,.,.,-8%
CCOc1ccc(-c2nc(-c3ccccc3)c(-c3ccccc3)[nH]2)cc1OCC,14%[59 µM],41%,-15%,-12%,.
CCOC(=O)c1sc(N=NC2=C(O)CCCC2=O)c(C(=O)OCC)c1C,14µM*,?,25µM*,13µM*,-25%
O=[N+]([O-])c1ccc(O)c(NC(=S)Nc2ccccc2)c1,4.5µM*,?,?,-38%,50µM*
COc1ccc(-n2c(C)cc(/C=C/c3nc(O)c([N+](=O)[O-])c(=O)[nH]3)c2C)cc1,28µM*,?,-3%[11.4 µM],50µM*,10%
COc1cc2c(cc1OC)C1CCC3=C([C@H](C)OC3=O)N1CC2 (some centres not stated),.,.,.,.,-26%
CCC(C)(C)NC(=O)Cn1c(-c2ccccc2)cc(C(C)=O)c1C,-10%,6%,-21%,?,-6%
COc1ccc2[nH]cc(CCNC(=O)CC[C@H]3O[C@@H](n4cc(C)c(=O)[nH]c4=O)C[C@@H]3O)c2c1,.,21%,-1%,.,.
CCCCCCSc1cc(-c2nc3ccc(C)cn3c2NCc2ccccc2)ccc1OC,14%[2.33 µM],33%,?,-34%,.
COc1cccc2cc3c(=O)n(-c4ccccc4)nc-3oc12,?,-9%,45µM*,?,1%
